Screens deposited in PubChem by National Center for Advancing Translational Sciences (NCATS).
Hits are enriched below; roughly 4.6% of the tested compounds scored in any of these assays.
D1 ag = Allosteric Agonists of the Human D1 Dopamine Receptor: qHTS; activation, % at 2 µM; actives 1% (n = 360,000); HEK293 T-REx D1 cells, calcium flux, agonist mode; D(1A) dopamine receptor (Homo sapiens), P21728
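Agonism was scored from calcium flux recorded over 180 s (1 read/s) after pintool compound addition, following a 10-cycle baseline. Cells were inducible force-coupled HEK293 TREx D1, plated overnight at 30 C and loaded with no-wash calcium dye.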
D1 PAM = Potentiators of Human D1 Dopamine Receptor: qHTS; D(1A) dopamine receptor (Homo sapiens), P21728; potentiation, % at 10 µM; actives 0.036% (n = 360,000); HEK293 TREx D1 cells, calcium flux, dopamine EC20 potentiation; in the data active means potentiation above about 30%
TRHR agonist = qHTS for Small Molecule Agonists and Allosteric Enhancers of Human TRH Receptor: Primary Screen for Agonists | Thyrotropin-releasing hormone receptor (Homo sapiens), P34981 | actives 0.18% (n = 360,000) | TRHR cells, calcium flux fluo-8, FDSS agonist mode | activation, % at 2 µM
Target sequence (P34981 whole entry, looked up): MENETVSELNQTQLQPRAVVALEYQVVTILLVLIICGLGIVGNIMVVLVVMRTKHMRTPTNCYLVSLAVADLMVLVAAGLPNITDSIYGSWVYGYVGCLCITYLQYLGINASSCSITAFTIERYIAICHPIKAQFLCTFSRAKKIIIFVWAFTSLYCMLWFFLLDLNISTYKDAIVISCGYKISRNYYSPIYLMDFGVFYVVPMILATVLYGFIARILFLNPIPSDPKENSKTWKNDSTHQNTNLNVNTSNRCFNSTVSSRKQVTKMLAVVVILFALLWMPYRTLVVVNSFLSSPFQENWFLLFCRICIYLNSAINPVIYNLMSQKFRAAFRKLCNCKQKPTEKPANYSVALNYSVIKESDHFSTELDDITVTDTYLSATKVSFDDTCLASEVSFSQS
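Fluo-8-loaded TRHR cells; 10 s baseline, compound added, kinetic Ca2+ fluorescence read 1/s, agonist mode.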
D1 antag = Antagonist of Human D 1 Dopamine Receptor: qHTS; D(1A) dopamine receptor (Homo sapiens), P21728; HEK293 TREx D1 cells, calcium flux, dopamine EC80; hits give low values; activity change, negative = inhibition, % at 10 µM; actives 3.2% (n = 360,000); in the data active means activity change below about -30%
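HEK293 T-REx cells expressing inducible, force-coupled D1 receptor; no-wash Ca dye, 30–90 min RT. Cmpd → 180 s read at 1 Hz → EC80 DA → 180 s read.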
Epigenetic derep = Quantitative High-Throughput Screen for Regulators of Epigenetic Control. AID 1865, 2009. murine LDR cells, GFP reporter derepression, 30 h. Potency, µM (highest dose often 53.9 µM), actives largely listed as activators. actives 0.2% (n = 280,000); active means well fitted activation curve with a large enough effect; further: nearly all actives have a fitted effect of over 60% in size
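Murine LDR cells bearing a silenced CMV-driven GFP reporter were exposed to compound for 30 h at 37 C. After PBS washes, GFP-positive cells (20-120 um objects) counted by laser-scanning microplate cytometry.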
TRHR PAM = qHTS for Small Molecule Agonists and Allosteric Enhancers of Human TRH Receptor: Primary Screen for Enhancers | Thyrotropin-releasing hormone receptor (Homo sapiens), P34981 | TRHR cells, fluo-8 calcium fluorescence, EC20 TRH enhancement | enhancement, % at 2 µM | actives 0.66% (n = 360,000) | AID 493056, 2011; in the data active means enhancement above about 30%
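Enhancer read-out: after compound pinning and an initial kinetic agonist-mode read, an EC20 of TRH (10 nM final) was injected and fluo-8 calcium signal (Ex 480/Em 530) followed at 1 s/cycle for 100 cycles in TRHR-expressing cells.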
Each line names hits and unclear results; the compound was inactive in the other large screens; ! = not active in a repeat. Unless noted, no stated cut-off is given here; in the data, active means activation above about 30%; inactive means the rest.

CN(Cc1ccccc1F)C(=O)c1ccc(Oc2ccccc2)cc1	D1 antag -31 (no result: Epigenetic derep)
Cc1cc(=O)[nH]c2nnc(SCC(N)=O)n12	none (no result: D1 antag)
Cc1ccc2[nH]c3c(N4CCN(Cc5ccccc5)CC4)ncnc3c2c1	D1 antag -36.7
O=C(CN1CCC2(CC1)OCCO2)c1ccc2cc[nH]c2c1	none
COc1ccc(S(=O)(=O)N2CCN(C)CC2)cc1NC(=O)c1ccccc1	none (no result: Epigenetic derep)
O=C(NC[C@H](O)c1ccccc1)c1ccccc1	none (no result: D1 ag, D1 PAM, TRHR agonist, D1 antag, TRHR PAM)
O=C(Nc1nc(-c2ccccc2)cs1)c1ccccc1NS(=O)(=O)c1ccc(F)cc1	D1 antag -48
C=CCn1c(CCc2ccccc2)nnc1SCC(N)=O	TRHR PAM 32.3 (no result: Epigenetic derep)
O=C(Nc1ccc2c(c1)CCCN2C(=O)c1cccs1)c1cccc(F)c1	D1 antag -36.4 (no result: Epigenetic derep)
Cc1cc(C)c(NC(=O)C2CCCN2C)c(C)c1 (centres undefined)	D1 antag -35.1
Cc1ncsc1CCOC(=O)c1cccc([N+](=O)[O-])c1	D1 antag -33!
COc1ccc(CC2(C)OC(c3ccccc3)=NN2C(C)=O)cc1 (centres undefined)	D1 antag -42.5
CC(C)(C)c1ccc(S(=O)(=O)c2cn(CC(=O)Nc3ccccc3)c3ccccc3c2=O)cc1	none
O=C(Nc1ccc(Cl)cc1)C1CCN(c2nc3ccccc3nc2C(F)(F)F)CC1	none
CCOc1ccccc1N(CC(=O)N/N=C(\C)c1cccc(Br)c1)S(C)(=O)=O	none
COc1ccc(CCNC(=O)Cn2c(=O)n(-c3ccc(F)cc3F)c(=O)c3sccc32)cc1OC	D1 antag -36
Cc1c(NS(=O)(=O)c2ccc3c(c2)n(C)c(=O)n3C)c(=O)n(-c2ccccc2)n1C	none
O=C(C1CCCN(S(=O)(=O)c2cccnc2)C1)N1CCN(c2ccccn2)CC1 (centres undefined)	none
CSc1nn(Cc2ccc(Br)cc2)c(N(C(C)=O)C(C)=O)c1S(=O)(=O)c1ccccc1	none
CCn1ncc(S(=O)(=O)Nc2cccnc2)c1C	D1 antag -41 (no result: Epigenetic derep)
CCCCCCCCCCOC(=O)Cn1c(COc2ccccc2OC)[n+](C)c2ccccc21	D1 ag 182.6 (no result: Epigenetic derep)
N#CCC(=O)N/N=C/c1cc([N+](=O)[O-])ccc1N1CCCC1	none
COc1ccc(Cl)cc1NC(=O)C(=O)NCc1ccncc1	D1 antag -37.6
Cc1ccc(C)c(Cn2c(=O)n(C(C)C)c(=O)c3oc4ccccc4c32)c1	D1 antag -80
Cc1ccc(S(=O)(=O)N2CCC(c3ccncc3)CC2)c(C)c1	D1 antag -34
O=C(NCc1ccc(Cl)cc1)c1ccc(OCC2CCCO2)cc1 (centres undefined)	none
COc1cc(F)ccc1CN1CCC(C(=O)Nc2ccc(Oc3ccccc3)nc2)CC1	D1 ag 47 (no result: Epigenetic derep)
O=C(COC(=O)Cc1ccc(S(=O)(=O)N2CCOCC2)s1)NCCc1ccccc1	none
Cc1cc(SCC(=O)Nc2nsc(-c3ccc(C(C)(C)C)cc3)n2)nc2ccccc12	none
